Among the data in PubChem BioAssay (EPA / NIEHS) are outcome and AC50 values, retold here.

Activity calls are given as the source filed them. The calls were made as follows: active = hit-call score of the fitted dose curve at least 0.9, where 1 is the maximum; inactive = score below 0.9.

Holding throughout (conditions): mRNA level, 48 h; actives raise or lower the signal
Read-out in assay [1]: MicroRNA 122 (MIR122), gene 406906
The experiment in a line: LTEA_HepaRG_MIR122: Life Technologies and Expression Analysis (LTEA) Assay for MicroRNA 122 (MIR122) using HepaRG (AID 2283516). Also: the transcript read is the microRNA miR-122. In a few lines:
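Expression measured by microfluidic qRT-PCR with three housekeeping genes for normalisation, after 48 h treatment of HepaRG cultures. Eight concentrations (top 100 uM, half-log steps, 0.5% DMSO vehicle) in duplicate; gain or loss fitted relative to vehicle.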

Read-out in assay [2]: matrix metalloproteinase-10 (MMP10), MMP10 (gene 4319)
The experiment in a line: LTEA_HepaRG_MMP10: Life Technologies and Expression Analysis (LTEA) Assay for matrix metalloproteinase-10 (MMP10) using HepaRG (AID 2283517). Put shortly: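 Expression measured by TaqMan qRT-PCR with ACTB/GAPDH/POLR2A normalisation after 48 h chemical exposure of HepaRG cells. Eight half-log concentrations, top 100 uM, 0.5% DMSO vehicle, duplicates; gain or loss fitted against vehicle.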

Read-out in a further assay: MYC, MYC (gene 4609)
Put plainly: LTEA_HepaRG_MYC: Life Technologies and Expression Analysis (LTEA) Assay for MYC using HepaRG (AID 2283518). In a few lines: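 Differentiated human HepaRG cells, plated 48 h then switched to serum-free induction medium, were exposed in duplicate for 48 h to 8-point half-log series up to 100 uM in 0.5% DMSO. MYC mRNA measured by qRT-PCR, normalized to ACTB/GAPDH/POLR2A.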

Read-out in assay [3]: matrix metalloproteinase-3 (MMP3), MMP3 (gene 4314)
The experiment in a line: LTEA_HepaRG_MMP3: Life Technologies and Expression Analysis (LTEA) Assay for matrix metalloproteinase-3 (MMP3) using HepaRG (AID 2283519). In a few lines:
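Fluidigm-based TaqMan qRT-PCR, normalized to ACTB, GAPDH and POLR2A and fitted bidirectionally versus 0.5% DMSO, measured transcript levels. Treatment: duplicate 48 h exposures of HepaRG cells, ~100,000/well, to eight half-log concentrations topping at 100 uM.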

Read-out in assay [4]: Paternally Expressed 10 (PEG10), PEG10 (gene 23089)
Put plainly: LTEA_HepaRG_PEG10: Life Technologies and Expression Analysis (LTEA) Assay for Paternally Expressed 10 (PEG10) using HepaRG (AID 2283520).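 As to AC50: PEG10 transcript by qRT-PCR normalised to ACTB GAPDH and POLR2A.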 In a few lines: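 PEG10 transcript measured by Fluidigm qRT-PCR, normalized to three housekeeping genes, in HepaRG cells treated 48 h (highest 100 uM, half-log steps, 0.5% DMSO vehicle). Cells plated 48 h before switching to serum-free induction medium.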

Read-out in assay [5]: Protein phosphatase 2A (PPP2R4), PTPA (gene 5524)
The experiment in a line: LTEA_HepaRG_PPP2R4: Life Technologies and Expression Analysis (LTEA) Assay for Protein phosphatase 2A (PPP2R4) using HepaRG (AID 2283522). In a few lines:
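Expression was quantified by Fluidigm qRT-PCR normalised to three housekeeping genes after 48 h treatment. Human HepaRG cells received an 8-point series from 100 µM downward by half-logs, in duplicate with 0.5% DMSO vehicle and 1 mM phenobarbital as induction control.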

Read-out in assay [6]: Phosphatase and tensin (PTEN), PTEN (gene 5728)
Put plainly: LTEA_HepaRG_PTEN: Life Technologies and Expression Analysis (LTEA) Assay for Phosphatase and tensin (PTEN) using HepaRG (AID 2283523). In a few lines:
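Read-out: TaqMan qRT-PCR of PTEN transcript, normalized to three housekeeping genes, fitted in both directions against 0.5% DMSO. Differentiated human HepaRG cultures received chemicals for 48 h, eight-point half-log series topping at 100 uM.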

Read-out in assay [7]: solute carrier (SLC22A1), SLC22A1 (gene 6580)
The experiment in a line: LTEA_HepaRG_SLC22A1: Life Technologies and Expression Analysis (LTEA) Assay for solute carrier (SLC22A1) using HepaRG (AID 2283524). In a few lines: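 Transcript level of SLC22A1 quantified by qRT-PCR (normalized to three housekeeping genes) after 48 h chemical exposure of HepaRG cells, eight concentrations up to 100 µM, half-log steps, 0.5% DMSO vehicle. Gain or loss relative to DMSO fitted bidirectionally.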

Read-out in assay [8]: Pyruvate Dehydrogenase Kinase 4 (PDK4), PDK4 (gene 5166)
The experiment in a line: LTEA_HepaRG_PDK4: Life Technologies and Expression Analysis (LTEA) Assay for Pyruvate Dehydrogenase Kinase 4 (PDK4) using HepaRG (AID 2283525). Put shortly: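 Readout is qRT-PCR of PDK4 transcript, normalized to three housekeeping genes, with bidirectional fitting against 0.5% DMSO vehicle. Differentiated HepaRG cells were treated 48 h in serum-free induction medium, duplicate wells, eight-point half-log series topping at 100 uM.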

Read-out in assay [9]: Nuclear factor NF-kappa-B p105 subunit (Homo sapiens) (UniProt P19838)
Put plainly: LTEA_HepaRG_NFKB1: Life Technologies and Expression Analysis (LTEA) Assay for Nuclear Factor Kappa B Subunit 1 (NFKB1) using HepaRG (AID 2283521).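 Also: TaqMan qRT-PCR transcript normalised to ACTB GAPDH and POLR2A housekeeping genes.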 Put shortly: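 Human HepaRG cells receive eight half-log concentrations, highest 100 uM, for 48 h. NFKB1 expression is then quantified by qRT-PCR and analysed for up- or down-regulation relative to 0.5% DMSO vehicle.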

Nuclear factor NF-kappa-B p105 subunit (Homo sapiens), sequence (P19838 whole entry, looked up): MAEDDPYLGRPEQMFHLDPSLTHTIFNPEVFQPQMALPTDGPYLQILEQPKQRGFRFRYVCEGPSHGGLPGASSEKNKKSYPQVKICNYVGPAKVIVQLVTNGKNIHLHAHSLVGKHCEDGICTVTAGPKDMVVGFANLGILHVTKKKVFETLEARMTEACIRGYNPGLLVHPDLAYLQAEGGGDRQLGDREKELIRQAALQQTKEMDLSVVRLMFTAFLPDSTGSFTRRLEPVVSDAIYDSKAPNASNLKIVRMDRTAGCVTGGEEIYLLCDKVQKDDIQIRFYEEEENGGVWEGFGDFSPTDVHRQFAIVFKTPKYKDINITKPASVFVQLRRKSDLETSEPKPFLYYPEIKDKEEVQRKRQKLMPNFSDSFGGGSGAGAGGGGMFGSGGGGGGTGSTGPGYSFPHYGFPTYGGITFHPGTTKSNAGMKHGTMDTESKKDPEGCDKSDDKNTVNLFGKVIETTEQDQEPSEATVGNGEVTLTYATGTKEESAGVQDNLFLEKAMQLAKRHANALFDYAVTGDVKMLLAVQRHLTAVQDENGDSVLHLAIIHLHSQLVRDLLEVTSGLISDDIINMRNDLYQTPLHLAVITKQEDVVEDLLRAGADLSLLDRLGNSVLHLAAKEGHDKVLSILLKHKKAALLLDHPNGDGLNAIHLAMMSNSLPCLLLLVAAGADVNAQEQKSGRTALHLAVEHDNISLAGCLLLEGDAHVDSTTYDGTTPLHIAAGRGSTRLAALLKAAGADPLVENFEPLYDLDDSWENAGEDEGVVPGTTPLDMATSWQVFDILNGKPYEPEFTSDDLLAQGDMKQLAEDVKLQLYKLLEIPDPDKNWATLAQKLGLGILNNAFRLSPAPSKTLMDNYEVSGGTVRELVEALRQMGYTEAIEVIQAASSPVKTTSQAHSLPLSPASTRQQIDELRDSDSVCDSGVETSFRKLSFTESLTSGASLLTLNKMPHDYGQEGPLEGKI

Consider `O=C(O)c1cccc(C(=O)O)c1`, for which the outcome in [1] was “inactive”; in assay [2] it was “inactive”; with MYC, MYC (gene 4609), “inactive”; in assay [3], “inactive”; in assay [4], “inactive”; in [5], “inactive”. In addition, the call in [6], in assay [7] and in [8] was inactive.

Consider `O=S1(=O)CCCO1`, for which the outcome in assay [1] is “inactive”; in assay [2], “inactive”; with MYC, MYC (gene 4609), “inactive”; in [3], “inactive”; in assay [4], “inactive”; in assay [5], “inactive”. In addition, the result in assay [6], in [7] and in assay [8] was inactive.

For `C[C@]12C=CC(=O)C=C1CC[C@H]1[C@@H]3C[C@@H](O)[C@](O)(C(=O)CO)[C@@]3(C)C[C@H](O)[C@@]12F`, the outcome in [1] is “inactive”; in assay [2] it was “inactive”; with MYC, MYC (gene 4609), “inactive”; in assay [3] it was “inactive”; in assay [4], “inactive”; in assay [5], “inactive”. Also, the outcome in assay [6], in [7] and in assay [8] was inactive.

For the molecule `c1ccc2ncccc2c1`, the outcome is “inactive” in [1]; “inactive” in assay [2]; “inactive” in the assay with MYC, MYC (gene 4609); “inactive” in assay [3]; “inactive” in [4]; “inactive” in assay [6]. In addition, the call in assay [7] and in [8] was inactive.

The AC50 is the concentration giving half of the maximal activity seen. Take `O=C1CN(N=Cc2ccc([N+](=O)[O-])o2)C(=O)N1`: the molecule was classed as inactive in assay [1], in assay [2], in [3], in assay [4] and in [6]. The AC50 is 80.1 µM (active) with MYC, MYC (gene 4609); 32.7 µM (active) in [7]; 57.6 µM (active) in [8].

Consider `c1ccc(C(O[C@@H]2CCCN(CCc3ccc4c(c3)OCO4)C2)c2ccccc2)cc1`, for which the AC50 in [1] was 69.7 µM (active); with MYC, MYC (gene 4609) it was 83.4 µM (active); in assay [3], 25.2 µM (active); in [4] it was 13.1 µM (active); in assay [6] it was 79.6 µM (active); in assay [7], 79.2 µM (active). Moreover, the AC50 in assay [8] was 73.5 µM (active). In addition, in assay [2], the molecule was classed as inactive.

`C=CN1CCCC1=O`: the outcome in assay [1] was “inactive”; in assay [2], “inactive”; with MYC, MYC (gene 4609), “inactive”; in assay [3], “inactive”; in assay [4] it was “inactive”; in assay [5] it was “inactive”. Further, the molecule was classed as inactive in [6], in assay [7] and in [8].

Turning to `CCCCCOC(C)=O`, the outcome was “inactive” in [1]; “inactive” in assay [2]; “inactive” in the assay with MYC, MYC (gene 4609); “inactive” in assay [3]; “inactive” in assay [4]; “inactive” in assay [9]. Besides, the outcome in assay [6], in [7] and in assay [8] was inactive.

As for `CNC(C)=O`, the outcome was “inactive” in [1]; “inactive” in [2]; “inactive” with MYC, MYC (gene 4609); “inactive” in assay [3]; “inactive” in [4]; “inactive” in [6]. Further, the outcome in [7] and in [8] was inactive.

For `COS(C)(=O)=O`, the outcome was “inactive” in assay [1]; “inactive” in [2]; “inactive” with MYC, MYC (gene 4609); “inactive” in [3]; “inactive” in [4]; “inactive” in [9]. Further, the result in [6], in [7] and in [8] was inactive.

As for `CC1(C)C(=O)N(Cl)C(=O)N1Cl`, the outcome in [1] is “inactive”; in assay [2] it was “inactive”; in the assay with MYC, MYC (gene 4609), “inactive”; in [3], “inactive”; in assay [4], “inactive”; in [5], “inactive”. In addition, the result in [6], in assay [7] and in assay [8] was inactive.

`CCOC(N)=O`: the outcome was “inactive” in assay [1]; “inactive” in [2]; “inactive” in the assay with MYC, MYC (gene 4609); “inactive” in assay [3]; “inactive” in assay [4]; “inactive” in assay [6]. In addition, the result in assay [7] and in assay [8] was inactive.

On to `CCCc1ccccc1`, for which the outcome in assay [1] was “inactive”; in [2], “inactive”; with MYC, MYC (gene 4609) it was “inactive”; in assay [3] it was “inactive”; in assay [4], “inactive”; in [6], “inactive”. The outcome in assay [7] and in assay [8] was inactive.

Take `CCCC(CCC)C(=O)O`: the outcome in assay [1] is “inactive”; in assay [2], “inactive”; with MYC, MYC (gene 4609) it was “inactive”; in [3], “inactive”; in assay [4], “inactive”; in assay [9], “inactive”. For the same molecule, the call in assay [6], in assay [7] and in assay [8] was inactive.

Regarding `CCCCCCCC1CCC(=O)O1` (centres undefined), the outcome in [1] is “inactive”; in assay [2] it was “inactive”; in the assay with MYC, MYC (gene 4609), “inactive”; in assay [3], “inactive”; in [4], “inactive”; in assay [6], “inactive”. Also, the molecule was classed as inactive in [7] and in [8].

In the case of `OC[C@H]1O[C@@H]2O[C@H]3[C@H](O)[C@@H](O)[C@@H](O[C@H]4[C@H](O)[C@@H](O)[C@@H](O[C@H]5[C@H](O)[C@@H](O)[C@@H](O[C@H]6[C@H](O)[C@@H](O)[C@@H](O[C@H]7[C@H](O)[C@@H](O)[C@@H](O[C@H]1[C@H](O)[C@H]2O)O[C@@H]7CO)O[C@@H]6CO)O[C@@H]5CO)O[C@@H]4CO)O[C@@H]3CO`, the outcome in [1] was “inactive”; in assay [2], “inactive”; with MYC, MYC (gene 4609) it was “inactive”; in [3] it was “inactive”; in assay [4], “inactive”; in assay [6], “inactive”. Further, the call in assay [7] and in [8] was inactive.

Take `CCCCCCCCCCCCCCO`: the outcome is “inactive” in assay [1]; “inactive” in assay [2]; “inactive” with MYC, MYC (gene 4609); “inactive” in [3]; “inactive” in assay [4]; “inactive” in [9]. In addition, the result in assay [6], in [7] and in [8] was inactive.

On to `c1ccc2c(c1)-c1cccc3c1c-2cc1ccccc13`, for which the concentration at half-maximal activity (AC50) in assay [1] is 19.6 µM (active); in the assay with MYC, MYC (gene 4609), 2.06 µM (active); in assay [4], 8.43 µM (active); in assay [5] it was 14.3 µM (active); in assay [7], 18.8 µM (active); in assay [8], 8.2 µM (active). For the same molecule, the molecule was called inactive in [2], in [3] and in assay [6].
